This is an account of results in PubChem BioAssay (NCATS).

Experiment [1] addresses Ubiquitin carboxyl-terminal hydrolase 1 (Homo sapiens) (UniProt O94782). Put plainly: Inhibitors of USP1/UAF1: Pilot qHTS (AID 504865).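 Note: rhodamine fluorescence freed from ubiquitin-rhodamine substrate followed over time; top concentration of the series differs between compounds; nearly all actives have a fitted effect of over 35% in size.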 The method in brief: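 Kinetic fluorescence assay: 1nM USP1/UAF1, 15 min compound preincubation, then 150nM Ub-Rho; 480/540 nm.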
For the next experiment, the system named is TAB109. Nature of the experiment: qHTS profiling for inhibitors of Plasmodium falciparum proliferation (AID 504749). Note: nearly all actives have a fitted effect of over 60% in size. Note: potency is the fitted concentration of half-maximal effect. The settings on record: P. falciparum in erythrocytes, SYBR Green DNA, 72 h; series mostly up to 28.7 µM. A digest of the protocol: (§1)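 Fluorescence of SYBR Green-bound parasite DNA, read at 485/535 nm, served as the growth measure. Infected erythrocytes were cultured with compound 72 h; artemisinin (0.29 uM) and DMSO wells defined the normalization range.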

In a further experiment the test system is ATS189. The experiment is described as above. Particulars: P. falciparum in erythrocytes, SYBR Green DNA, 72 h; series mostly up to 28.7 µM. The method in brief: as §1
The subject of another experiment is CP185. The experiment is described as above. The settings on record: P. falciparum in erythrocytes, SYBR Green DNA, 72 h; series mostly up to 28.7 µM. The method in brief: as §1
The next experiment concerns CP191. Described as above. The settings on record: P. falciparum in erythrocytes, SYBR Green DNA, 72 h; series mostly up to 28.7 µM. A digest of the protocol:
as §1

A further experiment concerns CP192. The description is as above. The settings on record: P. falciparum in erythrocytes, SYBR Green DNA, 72 h; series mostly up to 28.7 µM. The method in brief:
as §1

For another experiment, the system named is CP194. The description is as above. The settings on record: P. falciparum in erythrocytes, SYBR Green DNA, 72 h; series mostly up to 28.7 µM. A digest of the protocol: as §1
The test system of a further experiment is CP201. The experiment is described as above. The settings on record: P. falciparum in erythrocytes, SYBR Green DNA, 72 h; series mostly up to 28.7 µM. A digest of the protocol:
as §1

The next experiment relates to CP237. The description is as above. The settings on record: P. falciparum in erythrocytes, SYBR Green DNA, 72 h; series mostly up to 28.7 µM. The method in brief:
as §1

A further experiment relates to CP247. The experiment is described as above. The settings on record: P. falciparum in erythrocytes, SYBR Green DNA, 72 h; series mostly up to 28.7 µM. The method in brief: as §1
A further experiment deals with CP262. The description is as above. The settings on record: P. falciparum in erythrocytes, SYBR Green DNA, 72 h; series mostly up to 28.7 µM. The method in brief:
as §1

For a further experiment, the system named is CP266. Described as above. Particulars: P. falciparum in erythrocytes, SYBR Green DNA, 72 h; series mostly up to 28.7 µM. The method in brief:
as §1

The next experiment relates to CP268. The description is as above. Particulars: P. falciparum in erythrocytes, SYBR Green DNA, 72 h; series mostly up to 28.7 µM. The method in brief:
as §1

The test system of the next experiment is CP269. The description is as above. Particulars: P. falciparum in erythrocytes, SYBR Green DNA, 72 h; series mostly up to 28.7 µM. A digest of the protocol:
as §1

The next experiment deals with CP305. The description is as above. The settings on record: P. falciparum in erythrocytes, SYBR Green DNA, 72 h; series mostly up to 28.7 µM. A digest of the protocol: as §1
The subject of the next experiment is CP325. Described as above. Particulars: P. falciparum in erythrocytes, SYBR Green DNA, 72 h; series mostly up to 28.7 µM. A digest of the protocol: as §1
For another experiment, the system named is ECU. The experiment is described as above. Particulars: P. falciparum in erythrocytes, SYBR Green DNA, 72 h; series mostly up to 28.7 µM. The method in brief:
as §1

The next experiment relates to HB3. The experiment is described as above. The settings on record: P. falciparum in erythrocytes, SYBR Green DNA, 72 h; series mostly up to 28.7 µM. A digest of the protocol: as §1
In another experiment the test system is PC49. Described as above. Particulars: P. falciparum in erythrocytes, SYBR Green DNA, 72 h; series mostly up to 28.7 µM. A digest of the protocol: as §1
A further experiment concerns TAB113. The experiment is described as above. Particulars: P. falciparum in erythrocytes, SYBR Green DNA, 72 h; series mostly up to 28.7 µM. The method in brief:
as §1

Inconclusive results are not listed. Calls of active or inactive are those of the source. Calls come from the whole dose curve; as a rule, active = well fitted inhibition curve with a large enough effect; inconclusive = small, poorly fitted or top-dose-only effect; inactive = flat fitted curve, though single readings scatter.

Chain of Ubiquitin carboxyl-terminal hydrolase 1 (Homo sapiens) (O94782 whole entry, looked up): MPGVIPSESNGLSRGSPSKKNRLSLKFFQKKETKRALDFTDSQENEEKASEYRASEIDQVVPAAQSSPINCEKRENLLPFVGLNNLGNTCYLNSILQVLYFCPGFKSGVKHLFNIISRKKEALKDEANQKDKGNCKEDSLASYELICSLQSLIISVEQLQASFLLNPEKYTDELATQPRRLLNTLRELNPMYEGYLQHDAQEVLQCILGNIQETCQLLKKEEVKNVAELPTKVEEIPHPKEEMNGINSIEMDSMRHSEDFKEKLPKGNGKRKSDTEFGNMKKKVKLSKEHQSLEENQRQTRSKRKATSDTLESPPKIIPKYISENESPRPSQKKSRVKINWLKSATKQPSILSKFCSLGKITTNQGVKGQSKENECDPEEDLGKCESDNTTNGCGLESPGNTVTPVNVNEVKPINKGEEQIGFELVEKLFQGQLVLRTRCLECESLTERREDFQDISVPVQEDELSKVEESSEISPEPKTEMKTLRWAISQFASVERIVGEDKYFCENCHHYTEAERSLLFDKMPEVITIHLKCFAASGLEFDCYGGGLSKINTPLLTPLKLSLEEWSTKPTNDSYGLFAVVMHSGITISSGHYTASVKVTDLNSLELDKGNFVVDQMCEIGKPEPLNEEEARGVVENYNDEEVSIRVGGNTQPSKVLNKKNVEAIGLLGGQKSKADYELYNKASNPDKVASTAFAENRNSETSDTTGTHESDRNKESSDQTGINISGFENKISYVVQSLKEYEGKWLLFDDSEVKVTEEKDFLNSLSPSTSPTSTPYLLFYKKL

Consider `C[C@H]1C[C@@H]2[C@H]3CCC4=CC(=O)C=C[C@@]4(C)[C@@]3(Cl)[C@@H](O)C[C@]2(C)[C@]1(OC(=O)c1ccco1)C(=O)CCl`, for which, in experiment [1], the Potency entry is “inactive”. The Potency in the experiment on TAB109 was 3.55 µM (active).
Regarding `CO/N=C(\C(=O)N[C@@H]1C(=O)N2C(C(=O)[O-])=C(C[N+]3(C)CCCC3)CS[C@@H]12)c1csc(N)n1`, the Potency entry in the experiment on ATS189, in the experiment on CP185, with CP191, in the experiment on CP192, with CP194 and in the experiment on CP201 was “inactive” throughout. Further, the Potency result with CP237, in the experiment on CP247, with CP262, in the experiment with CP266, in the experiment with CP268 and with CP269 was “inactive” each time. Moreover, the Potency entry in the experiment with CP305, in the experiment with CP325, with ECU, in the experiment on HB3, with PC49 and with TAB113 was “inactive” each time.
